Source: PubChem BioAssay (Broad Institute)
CFTR F508del cor: correctors of CFTR F508del function in bronchial epithelial cells; CFBE cells, YFP halide quenching; stimulated with forskolin plus potentiator P3; % fluorescence drop versus neutral controls; activity (quench increase), % at 7.58 µM; 0.36% of 350,000 active; AID 720511;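 active = mean added fluorescence quench of at least 8% versus neutral control, with both replicates also reaching 8%; inconclusive = only one of the mean or replicate conditions met; inactive = mean below 8% and not both replicates reaching 8%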;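 also: cells transiently co-express mutant CFTR-F508del with the halide-sensitive YFP; corrector assay measuring rescue of mutant channel to the surface after 24 h compound exposure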
PvdQ acylase: P. aeruginosa PvdQ acylase inhibition. AID 488965. inhibition, % at 10 µM. 0.063% of 340,000 active. purified PvdQ acylase, fluorescence plate reader; in the data active = inhibition above about 30%, passing the limit was not always enough; inconclusive = no clear call, values can overlap the other calls;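 also: 0% = vehicle neutral wells and 100% = reference inhibitor wells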
N-glyco inh: N-linked glycosylation inhibition | D54 ERlucT glycosylation luciferase reporter, 24 h; percent of 100 nM tunicamycin response | reporter increase, % at 12.5 µM | 0.23% of 360,000 active | AID 588692;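 active = mean luciferase reporter signal, scaled so untreated is 0 and the glycosylation-blocking control 100, at or above a set limit in every replicate; inconclusive = mean reaches the limit but not every replicate does; inactive = mean below the limit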;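 also: luciferase carries N-glycosylation sites so blocking glycosylation raises the light; 0% = median of neutral control wells and 100% = median of 100 nM tunicamycin wells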
RAD52 anneal inh: inhibitors of human RAD52 DNA annealing | P43351 | recombinant RAD52 DNA annealing, FRET fluorescence | inhibition, % at 18.7 µM | 0.46% of 360,000 active | AID 651710;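 active = every replicate showing at least 50% inhibition; inconclusive = mean inhibition at least 50% but not in every replicate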
dFosB activator: mouse delta FosB homodimer activation | purified delta FosB, TAMRA-CDK5 oligo fluorescence polarization; percent of positive-control signal above neutral wells | activation, % at 25 µM | P13346 | 0.99% of 340,000 active;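 active = mean activation above about 17%, with every replicate also reaching it, limit read from the data, passing the limit was not always enough; inconclusive = only one of the two conditions met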
RAD54 inh: blocks human RAD54 Holliday junction branch migration; FAM/BHQ fluorescence; Q92698; 0.14% of 360,000 active; inhibition, % at 10.4 µM;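 active = mean normalized replicate activity at least 40 and at least half of replicates scoring 40 or more; inconclusive = only one of the two criteria met; inactive = mean below 40 and under half of replicates reaching 40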;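 also: 0% = median of neutral control wells and 100% = median of positive control wells; inhibitors cause a drop in the FAM fluorescence signal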
Target sequence (Q92698 whole entry, looked up): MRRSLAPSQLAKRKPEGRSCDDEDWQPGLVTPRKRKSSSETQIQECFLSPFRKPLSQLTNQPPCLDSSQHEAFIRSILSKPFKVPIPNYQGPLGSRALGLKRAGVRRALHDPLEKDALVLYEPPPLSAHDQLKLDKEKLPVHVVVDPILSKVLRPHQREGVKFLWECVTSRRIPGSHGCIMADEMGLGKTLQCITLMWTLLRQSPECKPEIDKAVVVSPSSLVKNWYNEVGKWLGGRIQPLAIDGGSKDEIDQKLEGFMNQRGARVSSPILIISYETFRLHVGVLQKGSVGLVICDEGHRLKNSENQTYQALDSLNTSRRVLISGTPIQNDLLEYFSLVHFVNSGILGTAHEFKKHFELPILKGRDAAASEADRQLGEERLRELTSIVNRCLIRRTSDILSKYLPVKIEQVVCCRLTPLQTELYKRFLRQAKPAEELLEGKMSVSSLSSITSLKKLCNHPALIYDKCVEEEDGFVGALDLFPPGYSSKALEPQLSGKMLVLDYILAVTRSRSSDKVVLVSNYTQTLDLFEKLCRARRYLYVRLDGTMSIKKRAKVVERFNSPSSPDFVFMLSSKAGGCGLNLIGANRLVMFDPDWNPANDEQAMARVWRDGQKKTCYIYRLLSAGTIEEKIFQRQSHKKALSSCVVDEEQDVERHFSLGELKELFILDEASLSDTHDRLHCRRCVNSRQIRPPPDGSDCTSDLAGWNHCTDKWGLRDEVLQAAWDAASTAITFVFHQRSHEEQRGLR
Starred values were filed as active, the others as inactive; ? = inconclusive; / = not tested or not shown. Most compounds without a hit are left out; they make up all but 1.5% or so of the library.

SMILES	CFTR F508del cor	PvdQ acylase	N-glyco inh	RAD52 anneal inh	dFosB activator	RAD54 inh
O=C(O)C1=C[C@@H](O)[C@@H](O)[C@H](O)C1	9.7*	-6.4	1.0	-8.9	5.5	-5.6
COc1cc(C(=O)NC2CCN(C)CC2)ccc1Nc1ncc2c(n1)N(Cc1ccccc1)CCC(=O)N2C	-10.9	0.4	104.8*	69.8*	-6.0	30.8
COCCNC(=O)COc1ncnc2ccc(Br)cc12	/	-8.7	3.5	/	-3.3	2.6
COc1ccc(CN(C)C[C@@H]2OCCCC[C@H](C)Oc3ccc(NC(=O)Nc4ccccc4)cc3C(=O)N([C@H](C)CO)C[C@H]2C)cc1	-1.4	/	/	/	/	10.6
COc1ccc(CNC[C@@H](CCCCN(C)Cc2ccc(OC)cc2)N2C[C@H](c3ccccc3)N(CCc3ccc(Cl)c(Cl)c3)C(=O)C2=O)cc1	/	-5.9	-22.8	/	45.5*	5.9
CN(C)CCNc1cccc2sc3ccc(O)cc3c(=O)c12	3.3	/	106.7*	-72.2	/	/
O=C1[C@@H]2Cc3c([nH]c4ccccc34)C(c3cccc(Br)c3)N2C(=O)CN1C1CCN(Cc2ccccc2)CC1 (stereo partly specified)	-1.1	-10.4	-8.2	-26.8	65.6*	-6.9
CCCC(=O)Nc1ccc2c(c1)OC[C@H](C)N(Cc1ccc(-c3ccccn3)cc1)C[C@@H](C)[C@H](OC)CN(C)C2=O	0.3	/	/	-34.3	/	0.1
CCNC(=O)C[C@H]1CC[C@@H]2[C@@H](COc3ccc(NC(C)=O)cc3C(=O)N2C)O1	-1.3	/	/	23.1	/	5.5
Cc1cccc([C@@H]2[C@@H]3C(=O)N(Cc4ccccc4)C(=O)[C@@H]3[C@]3(Cc4ccccc4)C(=O)N(c4cccc(F)c4)C(=O)N23)c1	-0.6	-7.2	33.5*	-9.9	-2.7	-5.5
CO[C@@H]1CN(C)C(=O)c2ccc(NC(C)=O)cc2OC[C@H](C)N(Cc2ccccn2)C[C@H]1C	-0.2	/	/	6.0	/	-0.7
Cc1cccc(-c2ccc(NC(=O)C3CCN(CC4CC4)CC3)cc2)c1	-2.1	-4.0	-3.6	-13.3	0.1	-3.1
C/C(=N\NC(=O)c1cc(C)nc2ccccc12)c1ccc([N+](=O)[O-])cc1	-1.2	-10.4	1.3	-12.1	3.5	9.1
c1cncc(CN2C[C@@H]3N[C@H](C2)C3c2ccc(-c3cccnc3)cc2)c1 (stereo partly specified)	1.4	/	/	13.2	/	/
C[C@H](CO)N1C[C@H](C)[C@H](CN(C)Cc2ccccc2)Oc2cc(C3=CCCC3)ccc2S1(=O)=O	2.8	/	/	-11.9	/	1.1
CCCNC(=O)[C@H]1[C@H](CO)[C@H]2Cn3c(ccc(-c4ccc(OC)cc4)c3=O)[C@@H]1N2CC	-2.0	/	/	2.6	/	/
CN(C)C(=O)c1cccc(-c2ccc(C3[C@H]4CNC[C@@H]3N4C(=O)Nc3cccc(Cl)c3)cc2)c1 (stereo partly specified)	-0.2	/	/	-65.2	/	/
COc1ccc(C2=NOC(C(=O)NCc3ccc(F)cc3)C2)cc1OC (stereo unspecified)	8.7*	3.2	20.1	-24.9	-1.5	4.4
COc1cccc(-c2ccc(C3[C@@H]4CN(C(=O)c5ccc(F)cc5)C[C@H]3N4)cc2)c1 (stereo partly specified)	-0.4	/	/	52.0*	/	/
COc1ccc(CN(C)C[C@H]2OCCCC[C@@H](C)Oc3ccc(NS(=O)(=O)c4ccc(Cl)cc4)cc3C(=O)N([C@H](C)CO)C[C@H]2C)cc1	3.9	/	/	54.8*	/	-12.0
CCC[C@@H](CN1CCC[C@H]1CN1C(N)=NC[C@@H]1Cc1ccccc1)N1C[C@@H]([C@H](C)CC)N(CCc2ccc(Cl)c(Cl)c2)C1=N	/	-8.3	1.4	/	8.4	6.5
O=C(Nc1ccc(F)cc1)N[C@@H]1CC[C@H](CCNS(=O)(=O)c2cccc(Cl)c2)O[C@H]1CO	3.8	/	/	0.0	/	-1.9
COc1ccc(-c2cc(=O)c3ccccc3s2)cc1	0.7	41.2*	-10.6	-5.8	-52.2	-1.5
COc1ccc2c3c([nH]c2c1)[C@@H](CO)N(S(=O)(=O)c1cn(C)cn1)CC31CCN(CC2CCCCC2)CC1	8.6*	/	/	-6.1	/	/
CN1C(=O)c2cc(NC(=O)Nc3ccc(Cl)cc3)ccc2OC[C@@H]2O[C@@H](CC(=O)NCCN3CCCCC3)CC[C@@H]21	0.8	/	/	57.3*	/	6.6
Cc1cc(NCCCn2ccnc2)n2nc(-c3ccc(Cl)cc3)cc2n1	3.7	35.5*	2.5	-44.5	5.0	/
CCN1CCN(c2ccc(NC(=O)c3ccccc3F)cc2Cl)CC1	2.6	-0.5	-4.7	-9.5	-1.4	4.2
COc1ccc(C=C(c2nc3ccccc3s2)c2nc3ccccc3s2)cc1O	/	-1.7	29.0*	/	1.0	-1.1
C[C@H]1CN([C@@H](C)CO)C(=O)c2cccc(NC(=O)Nc3ccc(F)cc3)c2O[C@@H]1CN(C)Cc1ccc(Oc2ccccc2)cc1	0.6	/	/	7.0	/	4.5
